Measured values: article PMC4336329 (PLoS ONE, 2015)
In all, about 310,000 compounds went through this assay and about 14,000 (4.5%) showed an effect of 50% or more. Effects have a minus sign here. This excerpt belongs to a sample that is enriched for strong results.

Molecular target: human ether-à-go-go-related gene (hERG) potassium channel (human, UniProt Q12809)
Assay: primary screen, population patch clamp on CHO cells stably expressing hERG; higher = less effect of the substance
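Further: peak tail current of the secondary pulse compared with the same well before compound.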

human ether-à-go-go-related gene (hERG) potassium channel, sequence (Q12809 whole entry, looked up): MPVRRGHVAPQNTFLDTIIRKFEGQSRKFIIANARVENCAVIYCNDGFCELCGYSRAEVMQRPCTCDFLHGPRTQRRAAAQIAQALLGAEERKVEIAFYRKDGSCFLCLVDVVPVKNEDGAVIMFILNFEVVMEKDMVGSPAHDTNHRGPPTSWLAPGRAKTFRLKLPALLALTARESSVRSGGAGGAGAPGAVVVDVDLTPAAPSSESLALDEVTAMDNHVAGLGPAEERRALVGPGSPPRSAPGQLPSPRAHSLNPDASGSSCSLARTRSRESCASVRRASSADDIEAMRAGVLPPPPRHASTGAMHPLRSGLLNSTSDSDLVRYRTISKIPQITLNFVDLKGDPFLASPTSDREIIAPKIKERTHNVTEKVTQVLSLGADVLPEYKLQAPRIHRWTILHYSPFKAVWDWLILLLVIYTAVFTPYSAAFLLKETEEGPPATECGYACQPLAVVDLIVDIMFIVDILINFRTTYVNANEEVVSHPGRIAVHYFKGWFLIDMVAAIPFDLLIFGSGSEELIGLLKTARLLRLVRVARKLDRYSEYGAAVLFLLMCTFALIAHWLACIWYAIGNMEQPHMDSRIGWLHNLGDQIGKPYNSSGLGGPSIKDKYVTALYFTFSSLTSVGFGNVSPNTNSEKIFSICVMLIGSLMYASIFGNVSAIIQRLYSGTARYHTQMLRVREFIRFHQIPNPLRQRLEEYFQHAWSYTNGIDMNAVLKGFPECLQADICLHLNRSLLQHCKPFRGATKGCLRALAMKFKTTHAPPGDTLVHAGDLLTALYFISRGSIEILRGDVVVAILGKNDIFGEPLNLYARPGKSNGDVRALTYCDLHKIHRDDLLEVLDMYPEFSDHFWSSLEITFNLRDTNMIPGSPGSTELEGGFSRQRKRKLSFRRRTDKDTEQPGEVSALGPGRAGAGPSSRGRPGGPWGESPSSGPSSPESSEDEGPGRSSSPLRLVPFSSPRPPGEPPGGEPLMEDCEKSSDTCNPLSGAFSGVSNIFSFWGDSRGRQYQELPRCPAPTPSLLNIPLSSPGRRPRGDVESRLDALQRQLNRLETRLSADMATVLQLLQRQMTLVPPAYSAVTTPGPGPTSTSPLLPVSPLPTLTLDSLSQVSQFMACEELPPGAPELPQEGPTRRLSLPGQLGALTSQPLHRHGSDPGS

SMILES	hERG current change (%, negative = inhibition) at 10uM [%]
COc1ccc(CCNC(=O)Cn2cnc3c(cnn3-c3ccccc3Cl)c2=O)cc1OC	-1.24
O=C(CCCNC(=O)/C(=C\c1ccccc1F)NC(=O)c1ccccc1)OCc1ccccc1	-9.13
COc1ccc(CNC(=O)CCCn2ncn3c(cc4occc43)c2=O)cc1	-22.4
Cc1cc2nc(-c3cccc(NC(=O)c4ccc(Br)o4)c3C)oc2cc1C	5.67
COc1ccc(Br)cc1CN1CCN(C(=O)c2cccc(F)c2)CC1.O=C(O)C(=O)O	-39.2
O=C(C1CCN(c2ncnc3c2nc2n3CCCCC2)CC1)N1CCN(c2cccc(Cl)c2)CC1	-36.7
O=C(CCCCn1c(=O)c2ccccc2n(Cc2ccccc2)c1=O)NC1CCN(Cc2ccccc2)CC1	-67.9
CCN1CCN(c2ncnc3sc(C(=O)Nc4ccccc4F)c(C)c23)CC1	-67
COc1ccc(-c2[nH]n(-c3ccc([N+](=O)[O-])cc3)c(=O)c2C=NCCN2CCNCC2)cc1	-4.9
c1ccc(CNCCC(Cc2ccccc2)c2ccco2)cc1 (centres unmarked)	-54.8
Cc1ccc(C)c(-c2[nH]ncc2CN2CCCC(CO)(Cc3ccccc3C)C2)c1 (centres unmarked)	-47.8
O=C(Nc1nnc(-c2ccc(Cl)cc2)o1)c1ccc(N2C(=O)CCC2=O)cc1	12.9
CC(C)(C)c1nnc(NC(=O)c2cc(-c3ccccc3)nc3ccccc23)s1	17.3
COc1cccc(CNC(=O)CSc2nc3c(oc4ccccc43)c(=O)n2CC2CCCO2)c1 (centres unmarked)	-36.4
CN(C)CCCN(C(=O)c1ccc(S(=O)(=O)N2CCOCC2)cc1)c1nc2cc3c(cc2s1)OCO3.Cl	-61.4
COC(=O)c1ccc(N2CCN(C)CC2)c(NC(=O)c2ccc(-c3ccc(Cl)cc3)o2)c1	7.11
CCCc1nc2c([nH]1)c(=O)n(C)c(=O)n2C	15.8
CCN(CC)S(=O)(=O)c1ccc2c(c1)nc(CCC(=O)Nc1ccc3c(c1)OCO3)n2CC	-0.447
Cc1ccc(N(CC(O)CN2CCCCC2)S(=O)(=O)c2ccc(C)cc2)cc1 (centres unmarked)	13.8
Cn1cc(CCNCc2cn[nH]c2-c2ccc(-c3ccccc3)cc2)cn1	-64.8
CCc1nc2c3cnn(-c4cc(Cl)ccc4C)c3ncn2n1	5.24

SMILES	hERG current change (%, negative = inhibition) at 10uM [%]
Fc1ccc(CNCCC(Cc2ccccc2)c2ccco2)cc1 (centres unmarked)	-54.3
O=C1OC(c2ccc3c(c2)OCO3)N(C(=O)c2ccc(Cl)c(Cl)c2)c2ccccc21 (centres unmarked)	15.1
O=C(CSc1ncnc2c1nnn2Cc1ccc(F)cc1)NC1CCCCC1	11.8
CCCC1CCC(=C(C#N)C(N)=O)CC1 (centres unmarked)	-32.8
CCCN(CC(=O)Nc1ccccc1OC)C(=O)c1cc(-c2cccs2)nn1-c1ccccc1	-9.02
CCOc1ccc(-c2cn[nH]c2N)cc1	-5.03
COC(=O)c1ccc(N2CCOCC2)c(NC(=O)c2ccc(Br)o2)c1	7.34
CCCCn1c(NCc2ccc3c(c2)OCO3)nc2ccccc21	-61
COc1ccc(-n2cc(CNCCCn3ccnc3)c(-c3cccc(F)c3)n2)cc1	-75.2
CCOC(=O)Cn1c(=O)c2c(nc(N3CCOCC3)n2C)n(C)c1=O	-4.47
Cc1ccc(SCC(=O)Nc2cccc(C(=O)NC(C)(C)C)c2)cc1	4.17
CC(C)CC(N)c1cn([C@@H](CCC(=O)O)C(=O)N2CCNCC2)nn1.Cl (some centres unmarked)	17.2
COCCNC(=O)c1cc2sccc2n1C	1.67
COc1ccc(NC(=O)CC2C(=O)N(c3ccc(OC)cc3)C(=O)N2C(C)C)cc1 (centres unmarked)	-5.34
CCCn1c(SCC(=O)Nc2ccc(C(=O)Nc3ccccc3OC)cc2)n[nH]c1=O	11.9
COc1ccc(Br)cc1S(=O)(=O)N(CC(=O)N1CCN(C)CC1)c1ccccc1	-22.6
CC(C(=O)N1c2ccc(F)cc2CCC1C)N1C(=O)c2ccccc2C1=O (centres unmarked)	2.72
CN(C(=O)/C=C/c1ccc2c(c1)OCO2)c1ccccc1	-4.59
CCN1CCc2c(sc(NC(=O)Cc3ccccc3)c2C(=O)OC)C1.Cl	-51.5
CCC1Sc2ccc(S(=O)(=O)CCC(=O)Nc3cc(C)ccn3)cc2NC1=O (centres unmarked)	11.9
